Rows were chosen to be rich in hits. Some 20% of all compounds tested hit in one or more screens of this group.
HCMV antiviral: qHTS Assay for inhibitors of the human cytomegalovirus (HCMV); HFF cells, HCMV-luciferase reporter, 72 h; stronger effect = lower value; activity change, negative = inhibition, % at 57.5 µM; hit rate 4.5% among 410,000; in the data active = activity change below about -60%; inconclusive = no clear call, values can overlap the other calls; inactive = above about -39%; also: % is scaled to controls: 0 for no effect and ±100 for the full control effect
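Luciferase read-out from HCMV-luciferase-infected HFFs (MOI 1 PFU/cell) 72 h post infection at 37C; compounds added after 16 h cell attachment; activity normalized between buffer-only basal and Salinomycin (10uM) inhibitor controls.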
Pf growth 48h: Primary qHTS for delayed death inhibitors of the malarial parasite plastid, 48 hour incubation; P. falciparum luciferase growth in erythrocytes, 48 h; Potency, µM (highest dose often 28.7 µM), without a hit: top-dose activity change, negative = inhibition, hits mostly inhibitors; hit rate 5.9% among 310,000; AID 504832, 2011; also: potency is read from the fitted curve at half-maximal effect; % is scaled to controls: 0 for no effect and ±100 for the full control effect
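A one-generation exposure of luciferase-tagged malaria parasites in RPMI 1640/Albumax erythrocyte culture, 37 C and 5% CO2. Inhibition is inferred from decreased luminescence after adding detection reagent.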
Cycloheximide cs: Cycloheximide Counterscreen for Small Molecule Inhibitors of Shiga Toxin | cell reporter, cycloheximide protein synthesis inhibition counterscreen | max response, % | hit rate 12% among 300,000; in the data active = max response mostly above about 13%, no sharp cut-off; inactive = mostly below about 14%; also: read at 38.3 µM for the half of the compounds with a filed dose; 0% is about no effect
Pf growth 96h: Primary qHTS for delayed death inhibitors of the malarial parasite plastid, 96 hour incubation; P. falciparum luciferase reporter growth, 96 h; hit rate 6.9% among 320,000; Potency, µM (highest dose often 28.7 µM), inactives show top-dose activity change, negative = inhibition, most hits filed as inhibitors; also: potency is read from the fitted curve at half-maximal effect; % is scaled to controls: 0 for no effect and ±100 for the full control effect
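Readout is luminescence from an integrated firefly luciferase in P. falciparum. Red cells, 2% hematocrit and 0.05% parasitemia final, were cultured with compound through two parasite generations (96 hours) at 37 C, 5% CO2.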
Shiga inhibitor: A qHTS for Small Molecule Inhibitors of Shiga Toxin; Vero cells, Shiga toxin protein synthesis inhibition reporter; hit rate 9.2% among 290,000; AID 2315, 2010; inhibition, % at 38.7 µM; in the data active = inhibition mostly above about 28%, no sharp cut-off; inactive = mostly below about 43%; also: 0% is about no effect
Starred values were filed as active, the others as inactive; ? = inconclusive; . = no result shown. Unless noted, calls follow the shape of the dose curve; as a rule, active = well fitted inhibition curve with a large enough effect; inconclusive = small, poorly fitted or top-dose-only effect, or another doubt; inactive = no such curve, though single readings can be large or run the other way.

SMILES	HCMV antiviral	Pf growth 48h	Cycloheximide cs	Pf growth 96h	Shiga inhibitor
Cc1ccc(Cn2nnc3c(=O)[nH]c(C4CCCN(S(=O)(=O)c5ccccc5)C4)nc32)cc1 (centres undefined)	-16.6	.	-0.2	?	-13.2
O=C(N/N=C/c1cc([N+](=O)[O-])ccc1O)C1C2CCCCC21 (centres undefined)	.	?	-1.6	17.9%	-2.3
O=C(NCc1ccco1)C1CC(c2ccc(Cl)cc2)=NO1 (centres undefined)	22.7	25.0%	26.7*	24.5%	31.6
COc1ccc(-c2cc(C(=O)N3CCN(S(=O)(=O)c4ccccc4)CC3)[nH]n2)cc1	?	?	5.9*	55.3%	19.9
CN(C)c1ccc(/C=N/OC(=O)Nc2ccccc2Cl)cc1	25.5	64.8%	21.5*	20.0%	95.1*
CN(C)/C=C/C(=O)c1ccc([N+](=O)[O-])c(CS(=O)(=O)c2ccccc2)c1	-98.2*	-10.4%	-2.3	-6.1%	2.0
COc1ccc(C2C(C(C)=O)=C(C)Nc3ncnn32)cc1 (centres undefined)	49.1	0.0%	-3.1	?	-7.2
CCOC(=O)c1noc2ncn(CC(=O)Nc3ccc(F)cc3Cl)c(=O)c12	8.8	.	.	.	.
CCOC(=O)c1c(C(=O)OCC)c(C)n(CCc2ccc(OC)c(OC)c2)c1C	-13.2	?	-2.7	9.28µM*	-4.4
CCOCN(C(=O)CCl)c1c(C)cccc1CC	-31.0	13.1µM*	.	?	.
O=S(=O)(NCc1nc2cccnc2n1Cc1ccccc1Cl)c1ccc2c(c1)CCCC2	-12.2	.	.	.	.
O=C(NC1CCCCCCC1)c1cccc(Cl)c1	-26.0	.	40.5*	48.8%	64.1*
Cc1ccc(NC(=O)c2ccc(C)c(S(=O)(=O)N3CCCCC3)c2)nc1	-26.1	?	.	4.1%	.
COCc1c(C(=O)OCC(=O)c2c(N)n(CC(C)C)c(=O)n(C)c2=O)oc2ccccc12	-7.8	?	-1.2	?	-3.3
Cc1cccc(OCCOc2ccccc2C=C(C#N)C#N)c1	50.2	3.1%	19.1*	24.9%	16.8
Nc1ccc(Nc2ccccc2N)cc1	17.9	?	7.2	-24.2%	14.2
COc1ccc(-c2cc3ccc(O)c(CN4CCN(CCO)CC4)c3oc2=O)cc1OC	42.9	.	.	.	.
CC(C(=O)N1CCc2ccccc21)N1CCN(S(=O)(=O)c2cccs2)CC1 (centres undefined)	-4.8	?	.	?	.
Cn1nc(C(=O)N2CCCc3ccccc32)c2ccccc2c1=O	-13.0	-3.3%	0.9	26.3%	-6.3
CCOC(=O)c1c(C)[nH]c(CCC(=O)NCc2ccccc2Cl)c1C	-18.1	.	.	.	.
CCCC1=Nc2cc(C(=O)NCCc3ccccc3)ccc2Sc2ccc(C)cc21	-67.2*	.	.	.	.
CCN(Cc1ccccc1)S(=O)(=O)c1ccc(C(=O)N(CCCN(C)C)c2nc3cc(OC)ccc3s2)cc1	-15.2	8.6%	.	21.7%	.
COc1ccc(C(=O)N2CCN(Cc3ccc(OC)c(OC)c3)CC2)cc1	29.6	-1.3%	-3.0	4.4%	-8.5
CCC(=O)N1c2ccc(S(=O)(=O)CCC(=O)Nc3ccc(Br)c(C)c3)cc2CC1C (centres undefined)	-71.6*	.	.	.	.
CCOC(=O)N1CCN(C(=O)CCS(=O)(=O)c2ccc3c(c2)CC(C)N3C(=O)CC)CC1 (centres undefined)	-20.1	0.6%	-2.6	14.7µM*	13.3
SMILES	HCMV antiviral	Pf growth 48h	Cycloheximide cs	Pf growth 96h	Shiga inhibitor
COc1ccc(CNC(=S)NCc2ccc(F)cc2)cc1OC	-62.9*	?	5.7	-26.4%	-12.9
O=C(NC1CCCC1)C(c1ccc(Cl)cc1)N1CCc2ccccc21 (centres undefined)	-23.5	.	-5.6	5.86µM*	3.9
Cc1ccc(NC(=O)Cn2c(=O)n(-c3ccc(C)cc3)c(=O)c3ccc(C(=O)NCc4ccccc4Cl)cc32)cc1	-60.2*	.	.	.	.
CC(=O)Oc1ccc(-c2nc3cc(Cl)ccc3c(=O)o2)cc1	-78.4*	-7.8%	-2.0	-0.3%	-15.0
O=C(CN1C(=O)NC2(CCCC2)C1=O)Nc1cc(Cl)ccc1N1CCCCC1	-15.8	?	-3.6	13.1µM*	-20.9
Cc1cc(N2CCN(c3cccc(C(F)(F)F)c3)CC2)n2nc(-c3ccccc3C)nc2n1	10.8	.	.	.	.
Cc1cc2c(cc3c(SCc4ccc(Cl)cc4)nncn32)o1	-20.1	.	.	.	.
O=C(NC(=S)Nc1nc(-c2ccccc2)cs1)c1cccnc1	16.7	-23.0%	6.7	11.7µM*	1.4
COc1ccc(NC(=O)CSc2nnnn2Cc2ccccc2)cc1	-30.7	?	1.4	-18.2%	5.4
COc1ccc(/C=C2\CCC/C(=C\C=N\N(C)C)C2=O)cc1	?	-8.7%	27.7*	?	40.7
O=C(Nc1ccccc1Cl)O/N=C/c1ccc(F)cc1	5.2	.	.	.	.
CCc1cc2c(COC(=O)CCNS(=O)(=O)c3cccc(C(F)(F)F)c3)cc(=O)oc2cc1O	91.9	4.65µM*	.	?	.
